According to ChEMBL document CHEMBL1157539, “Thousands of chemical starting points for antimalarial lead identification” (Nature, 2010):

Each molecule was assayed on Plasmodium falciparum (assay: GSK_TCMDC: Inhibition of Plasmodium falciparum 3D7 in whole red blood cells, using parasite LDH activity as an index of growth. Test compounds present at 2uM).
Type: functional

SMILES | Inhibition
O=C(NCc1ccco1)c1ccc(CN2CCN(C(c3ccccc3)c3ccccc3)CC2)cc1 | 96%
CCc1cn2c3c(cc(C(=O)N[C@@H](Cc4ccccc4)[C@H](O)CNCC(C)C)cc13)N(C)S(=O)(=O)CC2 | 98%
c1ccc(CN2CCN(c3cc(-c4cncc(-c5ccccc5)c4)nc(-c4ccccc4)n3)CC2)cc1 | 88%
Brc1ccc(Nc2ccnc3cc(-c4nccs4)ccc23)cc1Oc1ccnc2cc(-c3nccs3)ccc12 | 91%
Clc1ccc(-c2[nH]c3ccccc3c2CN2CCC(N3CCCCC3)CC2)cc1 | 93%
O=C(/C=C/c1ccc(Cl)c(Cl)c1)NCCCCCCN1CCN(C(=O)Nc2cc(Cl)nc(Cl)c2)CC1 | 100%
Clc1nc2ccccn2c1C=Cc1ccc2ccccc2n1 | 86%
CCN(CCNC(=O)Cn1c(C)cc2cc([N+](=O)[O-])ccc21)c1cccc(C)c1 | 97%
CC(=O)NCCNCc1cccc(C(=O)NCc2cccc(C(F)(F)F)c2)c1 | 95%
Cl.O=c1cc(NCCCNC2CCOc3c(Cl)cc(Cl)cc32)[nH]c2ccccc12 (stereo not given) | 100%
CCOc1cc(Br)c(C(C)NC(=O)c2ccccc2)cc1OCC (stereo not given) | 92%
Cl.O=c1cc(NCCCNCc2ccc(Cl)c(Cl)c2)[nH]c2cc(F)cc(F)c12 | 100%
Cc1ccc(Nc2nc(N/N=C/c3cccc([N+](=O)[O-])c3)nc(Nc3ccccc3)n2)c(C)c1 | 91%
CC(C)N1CCC(NC(=O)N2CCCN(c3ncnc4cc(-c5ccccc5)sc34)CC2)CC1.O=C(O)C(F)(F)F | 87%
CN1CCC(N2CCN(Cc3ccc(-c4ccc(-c5nc6cc(F)ccc6[nH]5)s4)cc3)CC2)CC1.O=C(O)C(F)(F)F | 100%
O=C(O)C(F)(F)F.c1cc(CN2CCC(CCN3CCCCC3)CC2)cc(-c2cccc(-c3nc4ccccc4[nH]3)c2)c1 | 100%
O=C(NCCCCCN1CCC(c2c[nH]c3ccccc23)CC1)Nc1ccc(Br)cc1 | 91%
CCn1c(Cc2ccccc2)nnc1SCC(=O)N1c2ccccc2Sc2ccccc21 | 99%
Br.CC(CCON1C(N)=NC(N)=NC1(C)C)c1ccc(Cl)c(Cl)c1 (stereo not given) | 98%
C=C(C)Cn1cc(C2CCN(CCCCNC(=O)c3sc(-c4ccc(Cl)cc4Cl)nc3CO)CC2)c2ccccc21 | 82%

SMILES | Inhibition
COc1ccc(Cn2c(Nc3cccc(C(F)(F)F)c3)nc3cc(C(=O)NCCN4CCCC4)ccc32)cc1Cl | 97%
Cc1sc(CNCCCNc2cc(=O)c3ccccc3[nH]2)cc1Br | 100%
O=C(Cn1c(CCc2cccc(F)c2F)nc(=O)c2ccccc21)N(CCN1CCCCC1)Cc1ccc(-c2ccc(C(F)(F)F)cc2)cc1.O=C(O)C(O)C(O)C(=O)O | 100%
Cc1ccccc1CNc1nccc(NCCC(=O)Nc2ccccc2)n1.O=C(O)C(F)(F)F | 90%
O=C(O)C(F)(F)F.Oc1ccc(CCNc2nc(NCCCOc3ccccc3-c3cccnc3)nc(N3CCNCC3)n2)cc1 | 92%
C(=N\Nc1nccc2sc(-c3cccnc3)cc12)/c1ccncc1 | 100%
O=C(Nc1ccc(Cl)cc1)N[C@H]1CCN(CCCCCNC(=O)C2CC2c2ccc(Cl)c(Cl)c2)C1 (stereo not given in full) | 96%
CCN(CC)c1nc(-c2ccccc2)cc(-c2ccccc2)c1C#N | 100%
N#Cc1ccc(N[C@@H](CC2CCCCC2)C(=O)NCc2cc(Cl)cc(Cl)c2)c2ccccc12.O=C(O)C(F)(F)F | 94%
Nc1ncc(-c2ccc(F)cc2)c2ccc(-c3cccc(F)c3)cc12 | 99%
OC(c1ccccc1)C1CN(Cc2ccccc2)CCC1(O)c1ccccc1 (stereo not given) | 91%
CCNc1cc(C(=O)NC(Cc2ccccc2)C(O)CNC(C)(C)CCCC(C)C)c(F)c(N2CCCS2(=O)=O)c1.O=CO (stereo not given) | 98%
OCCc1ccc(Nc2nccc(-c3nnc4ccccn34)n2)cc1 | 93%
Cc1ccc2ncc(Cl)c(CCN3CCC(NCc4ccc5c(n4)NC(=O)CS5)CC3)c2n1.Cl | 90%
CN1CCCC(CN2CCN(Cc3ccc(-c4ccc(-c5nc6cc(F)ccc6[nH]5)s4)cc3)CC2)C1.O=C(O)C(F)(F)F (stereo not given) | 100%
CCC(C)(C)c1ccc(Oc2ccc(NC(=O)Nc3ccc(Cl)c(Cl)c3)cc2)cc1 | 98%
CCOc1ccc2c(=NN=Cc3ccc(OC)c(OC)c3)cc(C)[nH]c2c1 | 100%
Cc1cc(C(=O)CN2C(=O)NC(C)(c3ccc4ccccc4c3)C2=O)c(C)n1Cc1ccco1 (stereo not given) | 97%
Cc1ccc(C)c2sc(N(CCCn3ccnc3)C(=O)c3ccco3)nc12.Cl | 96%
CN(C)CC(O)C(O)(c1ccccc1)c1ccc(F)cc1.Cl (stereo not given) | 93%
